In the library only some 1.4% were active in any assay of this set; here they are far more common.
pCIP destab: compounds decreasing mouse p/CIP protein stability. decrease of EGFP signal, % at 10 µM. Q05BA5. F442A p/CIP-EGFP cells, EGFP fluorescence, 16 h. 290,000 tested, 0.01% active;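 active = EGFP signal decrease of at least 30% at 10 µM or well 3 SD below plate mean, unless failing retest; inactive = the rest, including hits failing retest or dose response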
MIN6 prolif-1: induces beta-cell replication in MIN6 cells; MIN6 cells proliferation, ATPlite luminescence, 48 h; cells starved in 0.2% serum; 100% = growth in 10% serum; AID 2380; proliferation, % at 10 µM; 330,000 tested, 0.29% active;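 active = compounds whose signal lies at least 3.5 SD above the mean of all wells on their plate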;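 also: 0% = DMSO-treated cells in low-serum medium and 100% = 10% serum control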
HTR5A ag: counter-screen for OPRM1-OPRD1 agonists: human HTR5A agonism; P47898; HTR5A agonist assay, luminescence, cell-based; activation, % at 9.3 µM; 340,000 tested, 0.61% active; in the data active = activation mostly above about 9.5%, no sharp cut-off; inactive = mostly below about 7.6%;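 also: 0% = cells with vehicle only and 100% = reference agonist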
OPRM1-OPRD1 inv: inverse agonist of human OPRM1-OPRD1 heterodimerization | P35372+P41143 | cell-based MOR-DOR heterodimer luminescence, inverse agonism | inhibition, % at 9.3 µM | 340,000 tested, 0.21% active | AID 504357; in the data active = inhibition above about 22%, passing the limit was not always enough;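 also: 0% = cells with DMSO and 100% = wells without cells with DMSO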
Target sequence (P35372 whole entry, looked up): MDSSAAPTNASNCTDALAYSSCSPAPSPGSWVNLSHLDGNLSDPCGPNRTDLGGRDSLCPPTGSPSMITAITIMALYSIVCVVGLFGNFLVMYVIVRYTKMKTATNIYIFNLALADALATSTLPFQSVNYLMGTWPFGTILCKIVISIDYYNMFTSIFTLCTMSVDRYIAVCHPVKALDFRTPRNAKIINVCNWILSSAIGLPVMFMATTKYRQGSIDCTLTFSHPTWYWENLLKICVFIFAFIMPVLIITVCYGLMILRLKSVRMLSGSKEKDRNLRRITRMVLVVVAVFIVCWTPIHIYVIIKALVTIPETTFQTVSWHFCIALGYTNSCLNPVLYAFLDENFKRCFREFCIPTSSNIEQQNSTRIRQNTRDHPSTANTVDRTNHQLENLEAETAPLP
Target sequence (P41143 whole entry, looked up): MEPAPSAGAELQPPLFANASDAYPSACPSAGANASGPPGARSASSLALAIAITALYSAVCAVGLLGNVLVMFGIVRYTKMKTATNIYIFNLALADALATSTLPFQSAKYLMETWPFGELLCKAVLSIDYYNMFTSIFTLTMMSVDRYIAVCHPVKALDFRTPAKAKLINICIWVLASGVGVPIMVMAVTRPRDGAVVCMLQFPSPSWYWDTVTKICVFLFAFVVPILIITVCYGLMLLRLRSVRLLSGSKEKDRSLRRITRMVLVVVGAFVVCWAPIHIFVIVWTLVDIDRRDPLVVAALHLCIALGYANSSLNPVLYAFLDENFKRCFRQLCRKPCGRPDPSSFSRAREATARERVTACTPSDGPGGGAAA
HTR5A inv ag: HTR5A inverse agonism, opioid heterodimer counter-screen; P47898; HTR5A cell line, luminescence; inhibition, % at 9.3 µM; 340,000 tested, 0.083% active; in the data active = inhibition mostly above about 23%, no sharp cut-off; inactive = mostly below about 18%;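 also: 0% = cells with DMSO and 100% = no-cell wells with DMSO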
MOR-DOR ag: agonists of human mu-delta opioid receptor heterodimerization. P35372+P41143. cells, OPRM1-OPRD1 heterodimerization, luminescence. activation, % at 9.3 µM. 340,000 tested, 0.3% active; in the data active = activation above about 18%;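 also: 0% = vehicle-treated cells and 100% = reference agonist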
MIN6 prolif-2: MIN6 beta-cell replication induction, confirmed. 920 tested, under 10 active. shares compounds with MIN6 prolif-1. proliferation increase, % at 50 µM. AID 463095. MIN6 beta-cell proliferation, ATPlite luminescence, 48 h; cells kept in 0.2% serum; scaled between 0.2% and 10% serum;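 active = proliferation increase above 40% at any of the four tested concentrations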
Numbers without * were called inactive; . = no result given.

SMILES	pCIP destab	MIN6 prolif-1	HTR5A ag	OPRM1-OPRD1 inv	HTR5A inv ag	MOR-DOR ag	MIN6 prolif-2
COc1ccc(C2C(C#N)=C(C)NC3=C2C(=O)CC(C)(C)C3)cc1 (stereo unspecified)	-3	-4	3	-3	9	0	.
O=C(O)C1CCN(C(=O)CSc2nnc3ccccn23)CC1	.	0	8	7	-22	-2	.
COc1ccc(C(=O)COC(=O)c2cc(S(=O)(=O)N3CCCCC3)ccc2N2CCOCC2)c(OC)c1	.	11*	5	12	-12	-2	1
O=C1Nc2ccc(S(=O)(=O)N3CCCC3)c3ccc(S(=O)(=O)N4CCCC4)c1c23	-2	9.2*	-6	2	6	0	5
COc1ccc(C(=O)COC(=O)c2cc([N+](=O)[O-])ccc2N2CCOCC2)c(OC)c1	.	12*	-4	3	11	-1	3
Cc1nc(N)c(C#N)c(-c2ccccc2)c1C	3	5.9*	-1	6	5	-1	3
Cc1cc2nc(-c3ccncc3)cc(C(F)(F)F)n2n1	-8	9.3*	3	-1	-39	0	4
CC1(C)CC(=O)C/C(=N/NC(=O)C2CCN(S(=O)(=O)c3cccs3)CC2)C1	-17	9.3*	-2	6	5	-1	2
COCCCNc1nc(N)c([N+](=O)[O-])c(Nc2ccccc2OC)n1	-7	7.2*	.	.	.	.	3
COc1ccc(NC(=O)CC2C(=O)N(Cc3ccccc3)C(=S)N2CCN2CCOCC2)cc1 (stereo unspecified)	-6	-1	1	-5	-4	1	.
O=C(CS(=O)(=O)c1ccc(Br)cc1)N1CCOCC1	10	11*	1	16	-11	-3	-3
CC(C)(C)N(NC(=O)OCc1ccccc1)C(=O)c1ccccc1Cl	4	0.0*	2	13	-7	-3	-4
CN(c1ncnc(N)c1[N+](=O)[O-])C1CCCCC1	4	25*	-1	7	2	-1	12
CC(=O)c1sc(N/N=C\c2ccc(N(C)C)cc2)nc1C	-26	6.6*	0	-41	-1	8	2
CCOC(=O)Cn1c(=O)n(Cc2ccco2)c(=O)c2ccc(C(=O)NC3CCCC3)cc21	4	12*	1	12	18	-2	-1
COc1ccc(NC(=S)N(Cc2ccc(C(=O)O)cc2)Cc2ccc(OC)c(OC)c2)cc1	-3	9.2*	0	4	19	-1	0
COc1ccc(-c2cn(CCO)c(-c3ccncc3)n2)cc1	.	-3	0	3	7	-1	.
O=C(Nc1cccc(Cl)c1)Nc1ccnc(-c2cccnc2)n1	-9	11*	5	-2	-12	0	5
O=C(Cc1ccc(F)cc1)N[C@@H]1c2ccccc2CC[C@@H]1OCc1ccccc1	.	.	0	-23	2	5	.
CC1(C)CC(NC(=O)c2cc(S(=O)(=O)N3CCOCC3)ccc2Cl)CC(C)(C)N1	.	2	-1	12	14	-3	.
Cc1ccccc1N=Nc1c(N)n[nH]c1N	-3	7.2*	2	-6	-6	1	-4
O=C1c2ccccc2C(=O)c2c1ccc1c(=O)n(C3CCCCC3)[nH]c21	-12	-5	1	4	-3	-1	.
CCOC(=O)c1cnc(-n2nc(C)cc2C)nc1Oc1ccccc1F	-13	7.8*	.	.	.	.	-6
CC(C)(C)C(=O)Nc1ccc(C(=O)CSc2nnc(C3CC3)n2C2CC2)cc1	.	-2	-3	10	5	-3	.
CC(C)c1ccc(NC(=O)CC2Oc3ccccc3NC2=O)cc1 (stereo unspecified)	0	-3	-1	6	3	-1	.
SMILES	pCIP destab	MIN6 prolif-1	HTR5A ag	OPRM1-OPRD1 inv	HTR5A inv ag	MOR-DOR ag	MIN6 prolif-2
O=C(Nc1nc(-c2ccc(F)c(F)c2)cs1)c1cnccn1	5	0	6	8	-34	-1	.
O=[N+]([O-])c1cc(S(=O)(=O)C(F)(F)F)ccc1NCC1CCCO1 (stereo unspecified)	-16	0	-5	-40	-6	6	.
CCN1C(=O)C(CC(=O)Nc2ccc(F)cc2)N(Cc2ccco2)C1=S (stereo unspecified)	1	-2	-3	13	6	-3	.
Cc1oc(-c2ccccc2Cl)nc1CS(=O)CC(=O)NCCCN1CC(C)CC(C)C1 (stereo unspecified)	2	2	-2	10	7	-2	.
COc1ccccc1N1CCN(C(=O)c2ccc(Cl)c(S(=O)(=O)NCc3ccco3)c2)CC1	-12	1	4	6	-41	-1	.
CC(NC(=O)COc1ccccc1)C(=O)NCc1ccccc1Cl (stereo unspecified)	.	-4	-5	8	8	-2	.
COc1ccccc1C(=O)COC(=O)c1cc(S(=O)(=O)N2CCCCC2)ccc1N1CCOCC1	.	0	2	0	-4	0	.
Cc1cc(C)nc(-n2nc(C)cc2NC(=O)CN2CCC(C)CC2)n1	-3	4.9*	-4	18	-3	-3	-6
CCOC(=O)C1=C(COC(=O)/C=C/c2ccc(OC)cc2OC)NC(=O)NC1C (stereo unspecified)	.	13*	5	-5	-12	1	2
CCCCCCCN1C(Nc2ccccc2)=NC[C@@H]1C	.	-4	-2	16	1	-3	.
C=CCn1c(Cc2c(C)[nH]c3ccccc23)nnc1SCC(=O)NCc1ccc(F)cc1	-9	6.9*	0	15	11	-4	-5
CN1CCN(C(=O)CCCN2C(=O)/C(=C/c3ccccc3)SC2=S)CC1	-8	7.5*	-4	-12	-18	2	-6
Cc1ccccc1-c1nc(CN2CCN(C(=O)c3ccco3)CC2)c(C)o1	-6	8.9*	2	13	17	-2	-5
O=C(COC(=O)c1cccc(Cl)c1)Nc1cccc(S(=O)(=O)NC2=NCCC2)c1	.	-1	-4	5	-2	-1	.
CCCSc1cc(NCCOC(=O)CCC)c([N+](=O)[O-])c2nonc12	1	-6	1	9	-25	-2	.
COc1cc(C(=O)OCC(=O)NC2CCCCCC2)ccc1OCC(C)C	.	11*	-7	3	17	-1	-1
Cc1cccc(C(=O)OCC(=O)NCC2COc3ccccc3O2)c1 (stereo unspecified)	.	3	0	-3	1	1	.
Cc1ccc(NC(=O)c2ccc(C)c(S(=O)(=O)N3CCOCC3)c2)nc1	.	13*	1	6	-3	-1	-3
CCOC(=O)c1c(S(=O)(=O)NCCc2ccccc2)c(C)n(C)c1C	-2	12*	0	16	-1	-3	-5
